From PubChem BioAssay (EPA / NIEHS)
Where “and” joins values, the source holds several entries; their conditions need not be identical. Identical values can stand only once. More than one record can exist for a structure, and the calls need not agree. Calls of active or inactive are those of the source. How the source made its calls: active means hit-call score of the fitted dose curve at least 0.9, where 1 is the maximum; inactive means score below 0.9.

Key:
[1] = read-out: E-selectin (Homo sapiens) (UniProt P16581); test: BSK_3C_Eselectin: BioMAP Diversity Plus: 3C Assay for Eselectin Biomarker Activity (AID 2283015); details: primary human endothelial cells (HUVEC); actives raise or lower the signal
Method in brief: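 Human vascular endothelium from umbilical vein is exposed to test chemicals for 24 h. E-selectin levels are read by ELISA and compared with DMSO controls.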

[2] = read-out: Human Leukocyte Antigen - DR isotype (HLADR), HLA-DRA (gene 3122); test: BSK_3C_HLADR: BioMAP Diversity Plus: 3C Assay for Human Leukocyte Antigen - DR isotype (HLADR) Biomarker Activity (AID 2283019); details: primary human endothelial cells (HUVEC); actives raise or lower the signal
Method in brief: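 Endothelial cells from human umbilical vein are treated with test chemical; after 24 h, HLA-DR levels are measured by ELISA. Data are fitted in both directions using DMSO as the baseline.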

[3] = read-out: Matrix Metallopeptidase 1 (MMP1), MMP1 (gene 4312); test: BSK_BE3C_MMP1: BioMAP Diversity Plus: BE3C Assay for Matrix Metallopeptidase 1 (MMP1) Biomarker Activity (AID 2283024); details: primary human bronchial epithelial cells; actives raise or lower the signal
Method in brief: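 Dose cells, wait 24 h, run MMP1 ELISA; cells are human bronchial epithelial primaries. Both increases and decreases relative to DMSO counted.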

[4] = read-out: Pselectin, SELP (gene 6403); test: BSK_4H_Pselectin: BioMAP Diversity Plus: 4H Assay for Pselectin Biomarker Activity (AID 2283026); details: primary human endothelial cells (HUVEC); actives raise or lower the signal
Method in brief: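 Human vascular endothelium from umbilical vein; P-selectin measured by ELISA at 24 h post-dose, with cytotoxicity checked by sulforhodamine B total-protein staining in parallel cultures (0.1% SRB after 10% TCA fixation, read at 560 nm).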

[5] = read-out: Human Leukocyte Antigen - DR isotype (HLADR), HLA-DRA (gene 3122); test: BSK_BE3C_HLADR: BioMAP Diversity Plus: BE3C Assay for Human Leukocyte Antigen - DR isotype (HLADR) Biomarker Activity (AID 2283032); details: primary human bronchial epithelial cells; actives raise or lower the signal
Method in brief: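 Signal came from an ELISA for HLA-DR in human bronchial epithelial primary cells harvested 24 h after treatment; gain- and loss-of-signal fitting used DMSO controls as reference.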

[6] = read-out: Vascular cell adhesion molecule 1 (VCAM1), VCAM1 (gene 7412); test: BSK_4H_VCAM1: BioMAP Diversity Plus: 4H Assay for Vascular cell adhesion molecule 1 (VCAM1) Biomarker Activity (AID 2283033); details: primary human endothelial cells (HUVEC); actives raise or lower the signal
Method in brief: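 Endpoint derived from bidirectional fitting against DMSO controls of VCAM-1 ELISA signal in umbilical vein endothelial cells sampled at 24 h following treatment.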

[7] = read-out: Interferon-gamma inducible Protein 10 (IP10), CXCL10 (gene 3627); test: BSK_BE3C_IP10: BioMAP Diversity Plus: BE3C Assay for Interferon-gamma inducible Protein 10 (IP10) Biomarker Activity (AID 2283034); details: primary human bronchial epithelial cells; actives raise or lower the signal
Method in brief: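 Using primary human bronchial epithelial cultures, the assay captures IP-10 by ELISA one day (24 h) after exposure. Parallel SRB staining of total protein flags overt cytotoxicity. Fits run bidirectionally relative to DMSO.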

[8] = read-out: urokinase plasminogen activator (uPA), PLAU (gene 5328); test: BSK_BE3C_uPA: BioMAP Diversity Plus: BE3C Assay for urokinase plasminogen activator (uPA) Biomarker Activity (AID 2283038); details: primary human bronchial epithelial cells; actives raise or lower the signal;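 further: uPA protein level quantified by ELISA in cell cultures; uPA read one day after compound addition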
Method in brief: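 Measured by ELISA: uPA from human primary bronchial epithelial cells 24 h after chemical treatment. Values derive from bidirectional curve fitting with DMSO serving as negative control. Total protein by SRB staining in parallel wells flagged overt cytotoxicity.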

[9] = read-out: Interleukin-6 (IL6), IL6 (gene 3569); test: BSK_CASM3C_IL6: BioMAP Diversity Plus: CASM3C Assay for Interleukin-6 (IL6) Biomarker Activity for (AID 2283040); details: primary human coronary artery smooth muscle cells; actives raise or lower the signal
[10] = read-out: Monokine induced gamma interferon (MIG), CXCL9 (gene 4283); test: BSK_CASM3C_MIG: BioMAP Diversity Plus: CASM3C Assay for Monokine induced gamma interferon (MIG) Biomarker Activity (AID 2283048); details: primary human coronary artery smooth muscle cells; actives raise or lower the signal;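 further: MIG protein level measured by ELISA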
[11] = read-out: Tissue Factor, F3 (gene 2152); test: BSK_CASM3C_TissueFactor: BioMAP Diversity Plus: CASM3C Assay for Tissue Factor Biomarker Activity (AID 2283052); details: primary human coronary artery smooth muscle cells; actives raise or lower the signal;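 further: cell surface tissue factor protein level read by ELISA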
[12] = read-out: Urokinase-type plasminogen activator receptor (uPAR), PLAUR (gene 5329); test: BSK_CASM3C_uPAR: BioMAP Diversity Plus: CASM3C Assay for Urokinase-type plasminogen activator receptor (uPAR) Biomarker Activity (AID 2283054); details: primary human coronary artery smooth muscle cells; actives raise or lower the signal;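 further: cell-surface uPAR protein level quantified by ELISA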
[13] = read-out: Epidermal growth factor receptor (EGFR), EGFR (gene 1956); test: BSK_hDFCGF_EGFR: BioMAP Diversity Plus: hDFCGF Assay for Epidermal growth factor receptor (EGFR) Biomarker Activity (AID 2283057); details: primary human foreskin fibroblasts; actives raise or lower the signal
Method in brief: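 Measured by ELISA: EGFR levels on primary human foreskin fibroblasts 24 h after chemical treatment, analysed relative to DMSO with bidirectional fitting.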

[14] = read-out: Intercellular Adhesion Molecule 1 (ICAM1), ICAM1 (gene 3383); test: BSK_KF3CT_ICAM1: BioMAP Diversity Plus: KF3CT Assay for Intercellular Adhesion Molecule 1 (ICAM1) Biomarker Activity (AID 2283067); details: primary human keratinocytes with fibroblasts; actives raise or lower the signal
Method in brief: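 Dose the keratinocyte/fibroblast co-culture, wait 24 h, measure ICAM-1 by ELISA, then fit increases or decreases against DMSO. Cytotoxicity is checked in parallel cultures by SRB total-protein staining.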

[15] = read-out: E-selectin (Homo sapiens) (UniProt P16581); test: BSK_LPS_Eselectin: BioMAP Diversity Plus: LPS Assay for Eselectin Biomarker Activity (AID 2283077); details: primary human HUVEC with PBMC; actives raise or lower the signal
Method in brief: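 Signal of E-selectin, detected by ELISA, served as the endpoint; cells were umbilical vein endothelium with PBMC, read 24 h after treatment. DMSO defined baseline, and both increases and decreases were fitted.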

[16] = read-out: Interleukin-8 (IL8), CXCL8 (gene 3576); test: BSK_LPS_IL8: BioMAP Diversity Plus: LPS Assay for Interleukin-8 (IL8) Biomarker Activity (AID 2283078); details: primary human HUVEC with PBMC; actives raise or lower the signal
Method in brief: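 Endothelial cells and PBMC from human donors are co-cultured, treated with chemicals and LPS, then assayed for IL-8 by ELISA after 24 h. Parallel SRB staining (0.1% SRB after 10% TCA fixation, 560 nm) flags cytotoxicity.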

[17] = read-out: Interleukin-1 alpha (IL1a), IL1A (gene 3552); test: BSK_LPS_IL1a: BioMAP Diversity Plus: LPS Assay for Interleukin-1 alpha (IL1a) Biomarker Activity (AID 2283080); details: primary human HUVEC with PBMC; actives raise or lower the signal
Method in brief: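 Measured: IL-1 alpha via ELISA at 24 h in LPS-activated human umbilical vein endothelium–PBMC co-culture. Baseline: DMSO, bidirectional fitting.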

[18] = read-out: Macrophage colony-stimulating factor (MCSF), CSF1 (gene 1435); test: BSK_LPS_MCSF: BioMAP Diversity Plus: LPS Assay for Macrophage colony-stimulating factor (MCSF) Biomarker Activity (AID 2283083); details: primary human HUVEC with PBMC; actives raise or lower the signal
Method in brief: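 Compound is added to a human vascular primary co-culture of umbilical vein endothelium and blood mononuclear cells. After 24 h, M-CSF is quantified by ELISA. Signal changes are fitted in both directions against DMSO.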

CD69, CD69 (gene 969) = test: BSK_SAg_CD69: BioMAP Diversity Plus: SAg Assay for CD69 Biomarker Activity (AID 2283089); details: primary human HUVEC with PBMC; actives raise or lower the signal;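 on AC50: cell surface CD69 protein quantified by ELISA with fluorescence detection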
Method in brief: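 ELISA, fluorescence read-out: CD69 on human umbilical vein endothelial cell + PBMC co-culture, 24 h post-dosing. Gain or loss of signal fitted bidirectionally against DMSO baseline.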

[19] = BSK_SAg_PBMCCytotoxicity: PBMC Cytotoxicity Assessment in the BioMAP Diversity Plus: SAg Assay (AID 2283093); details: primary human HUVEC with PBMC;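 further: PBMC viability measured as Alamar Blue reduction fluorescence at 546/580 nm; fitted both ways against DMSO so a hit may be loss or gain of signal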;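 on AC50: PBMC superantigen activated with SEB plus TSST-1 one hour after compound addition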
Method in brief: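 HUVEC/PBMC co-culture; PBMC exposed to chemical 1 h before SEB and TSST-1 activation (20 ng/mL each), incubated 90 h, then Alamar Blue 6 h, fluorescence 546/580 nm. Bidirectional fit versus DMSO baseline.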

Measured: AC50

Sequence of E-selectin (Homo sapiens) (P16581 whole entry, looked up): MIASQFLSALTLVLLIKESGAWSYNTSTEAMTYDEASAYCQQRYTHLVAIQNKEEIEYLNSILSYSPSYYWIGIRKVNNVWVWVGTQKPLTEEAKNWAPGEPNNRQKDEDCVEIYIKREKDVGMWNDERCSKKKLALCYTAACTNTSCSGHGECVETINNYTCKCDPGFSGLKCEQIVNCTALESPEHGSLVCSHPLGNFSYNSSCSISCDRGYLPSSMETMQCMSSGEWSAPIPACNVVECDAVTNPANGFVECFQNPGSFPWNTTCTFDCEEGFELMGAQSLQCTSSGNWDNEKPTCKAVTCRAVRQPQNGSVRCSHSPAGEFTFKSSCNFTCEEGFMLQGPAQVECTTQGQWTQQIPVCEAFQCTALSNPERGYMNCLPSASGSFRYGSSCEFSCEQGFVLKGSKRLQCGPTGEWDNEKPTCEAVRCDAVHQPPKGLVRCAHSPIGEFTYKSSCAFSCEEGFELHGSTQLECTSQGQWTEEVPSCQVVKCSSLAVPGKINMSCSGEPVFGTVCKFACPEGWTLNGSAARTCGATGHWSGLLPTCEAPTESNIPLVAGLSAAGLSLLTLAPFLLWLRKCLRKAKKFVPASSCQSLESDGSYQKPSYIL

COc1ccc(C(=O)c2ccccc2O)c(O)c1
inactive: [1] | [2] | [3] | [4] | [5] | [7] | [8] | [9] | [11] | [12] | [13] | [14] | [15] | [16] | [17] | [18] | CD69, CD69 (gene 969) | [19]
active: [2] 20 µM | [4] 20 µM | [6] 11.5 µM and 14.2 µM | [10] 20 µM and 16.1 µM

CCC[Si](OC(C)=O)(OC(C)=O)OC(C)=O
inactive: [1] | [2] | [3] | [4] | [5] | [6] | [7] | [8] | [9] | [10] | [11] | [12] | [13] | [14] | [15] | [16] | [17] | [18] | CD69, CD69 (gene 969) | [19]
active: [12] 3.83 µM

CN(C)CCC(c1ccc(Cl)cc1)c1ccccn1 (stereo not given)
active: [4] 0.502 µM | [6] 756 nM
inactive: all other assays above

Cc1c(C(N)=O)cc([N+](=O)[O-])cc1[N+](=O)[O-]
active: [5] 27.8 µM | [7] 32.6 µM
inactive: [1] | [2] | [3] | [4] | [5] | [6] | [7] | [8] | [9] | [10] | [11] | [12] | [13] | [14] | [15] | [16] | [17] | [18] | CD69, CD69 (gene 969) | [19]

CC(C)C1OCCN1CCOC(=O)NCCCCCCNC(=O)OCCN1CCOC1C(C)C (stereo not given)
inactive: all assays above

CCCCCCCCCCC1CO1 (stereo not given)
active: [1] 34.8 µM | [2] 28.6 µM | [4] 33.3 µM | [5] 31.2 µM | [6] 33800 nM | [7] 30.6 µM | [11] 30.2 µM | [12] 34.3 µM | [14] 29.3 µM | [15] 36.1 µM | [16] 37.5 µM | [17] 31.8 µM | [18] 31.6 µM | CD69, CD69 (gene 969) 36.7 µM | [19] 29.5 µM
inactive: [3] | [8] | [9] | [10] | [13]
